Measured values taken from the supplement of paper PMC10127200.
Counter-ions that a name gives are not always drawn.

Legend:
Experiment in all cases: Euclidean distance of Cell Painting phenotypic profile (signed KS, 77 features) to DMSO centroid (dimensionless distance); 5 or 10 uM (library dependent); higher = stronger phenotypic change vs DMSO (phenoactivity)
Conditions in all cases: 48 h
[1] = test system: 786-O
Summary of the method: (§1)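 Five cancer lines, together with a healthy fibroblast line, received library compounds for 48 h at a library-dependent 10 or 5 uM and 0.1% DMSO final. Harmony then derived 77 features from confocal 20X images (9 fields/well) of the stained cells, scoring each as a signed Kolmogorov-Smirnov statistic against same-plate vehicle wells. After plate-position correction, correlation weighting and replicate averaging at the top dose, phenoactivity was taken as each profile's Euclidean distance to the median vehicle profile.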

[2] = test system: A549
Summary of the method: as §1

[3] = test system: DU145
Summary of the method: as §1

[4] = test system: FB
Summary of the method: as §1

[5] = test system: HEPG2
Summary of the method: as §1

[6] = test system: OVCAR4
Summary of the method: as §1

For `CN(C)CCCN1c2ccccc2CCc2ccc(Cl)cc21` [Clomipramine HCl], the Euclidean distance [1] was 1.08, the Euclidean distance [2] was 0.845 and the Euclidean distance [3] was 1.4. It also gave an Euclidean distance [4] of 1.93, an Euclidean distance [5] of 1.92 and an Euclidean distance [6] of 1.77.

With `C[C@H]1CNCCCN1S(=O)(=O)c1cccc2cncc(F)c12` [Ripasudil (K-115) hydrochloride dihydrate] the Euclidean distance [1] was 2.28, the Euclidean distance [2] was 0.784 and the Euclidean distance [3] was 2.78. It also gave an Euclidean distance [4] of 2.01, an Euclidean distance [5] of 1.34 and an Euclidean distance [6] of 1.12.

In the case of `CCCc1nc(C)c2c(=O)nc(-c3cc(S(=O)(=O)N4CCN(CC)CC4)ccc3OCC)[nH]n12` [Vardenafil HCl Trihydrate], the Euclidean distance [1] is reported as 1.18, the Euclidean distance [2] is reported as 0.732 and the Euclidean distance [3] is reported as 1.26. It also gave an Euclidean distance [4] of 1.02, an Euclidean distance [5] of 0.77 and an Euclidean distance [6] of 0.83.

`O=C(c1cc(Cc2n[nH]c(=O)c3ccccc23)ccc1F)N1CCN(C(=O)C2CC2)CC1` was tested, and the Euclidean distance [1] was 1.56, the Euclidean distance [2] was 1.23 and the Euclidean distance [3] was 0.958. The Euclidean distance [4] was 1.7, the Euclidean distance [5] was 1.21 and the Euclidean distance [6] was 1.11.

For `COc1c(C)cnc(Cn2cnc3c(Cl)nc(N)nc32)c1C`, the Euclidean distance [1] was 3.02, the Euclidean distance [2] was 3.08 and the Euclidean distance [3] was 3.08. The Euclidean distance [4] was 3.34, the Euclidean distance [5] was 4.24 and the Euclidean distance [6] was 3.08.

Work on `COc1ccc2cc(CCC(C)=O)ccc2c1` [Nabumetone] yielded an Euclidean distance [1] of 0.791, an Euclidean distance [2] of 1.11 and an Euclidean distance [3] of 0.872. It also gave an Euclidean distance [4] of 0.947, an Euclidean distance [5] of 0.532 and an Euclidean distance [6] of 1.55.

`CCN(CC)CCOC(=O)c1ccc(N)cc1` [Procaine HCl] showed an Euclidean distance [1] of 0.661, an Euclidean distance [2] of 0.741 and an Euclidean distance [3] of 0.744. For the same compound, the Euclidean distance [4] was 0.877, the Euclidean distance [5] was 0.478 and the Euclidean distance [6] was 0.916.

For `O=C(O)CCCC[C@@H]1SC[C@@H]2NC(=O)N[C@@H]21` [Biotin (Vitamin B7)], the Euclidean distance [1] was 0.776, the Euclidean distance [2] was 0.871 and the Euclidean distance [3] was 0.982. For the same compound, the Euclidean distance [4] was 0.902, the Euclidean distance [5] was 0.533 and the Euclidean distance [6] was 1.23.

For `CC1(C)CC(=O)c2c(C(F)(F)F)nn(-c3ccc(C(N)=O)c(N[C@H]4CC[C@H](O)CC4)c3)c2C1`, the Euclidean distance [1] was 3.06, the Euclidean distance [2] was 2.99 and the Euclidean distance [3] was 3.09. It also gave an Euclidean distance [4] of 3.59, an Euclidean distance [5] of 3.83 and an Euclidean distance [6] of 2.73.

In the case of `CC1(C)S[C@@H]2[C@H](NC(=O)[C@H](N)c3ccc(O)cc3)C(=O)N2[C@H]1C(=O)O` [Amoxicillin trihydrate], the Euclidean distance [1] is reported as 0.875, the Euclidean distance [2] is reported as 1 and the Euclidean distance [3] is reported as 0.666. It also gave an Euclidean distance [4] of 0.987, an Euclidean distance [5] of 0.529 and an Euclidean distance [6] of 1.31.

`Cc1c(NC(=O)OC[C@@H]2COCCN2)cn2ncnc(Nc3ccc4c(cnn4Cc4cccc(F)c4)c3)c12` showed an Euclidean distance [1] of 2.06, an Euclidean distance [2] of 1.47 and an Euclidean distance [3] of 1.13. The Euclidean distance [4] was 1.52, the Euclidean distance [5] was 1.28 and the Euclidean distance [6] was 0.963.

`CC[C@H](C)C(=O)O[C@H]1C[C@H](O)C=C2C=C[C@H](C)[C@H](CC[C@@H](O)C[C@@H](O)CC(=O)O)[C@H]21` [Pravastatin sodium] gave an Euclidean distance [1] of 0.813, an Euclidean distance [2] of 0.763 and an Euclidean distance [3] of 0.709. For the same compound, the Euclidean distance [4] was 0.425, the Euclidean distance [5] was 0.254 and the Euclidean distance [6] was 0.778.

`CC(=O)N1C[C@H](O)C[C@H]1C(=O)O` [Oxaceprol] was tested, and the Euclidean distance [1] was 0.691, the Euclidean distance [2] was 0.845 and the Euclidean distance [3] was 0.785. For the same compound, the Euclidean distance [4] was 0.895, the Euclidean distance [5] was 0.812 and the Euclidean distance [6] was 1.28.

For `Clc1ccc(Cn2c(CN3CCCC3)nc3ccccc32)cc1` [Clemizole], the Euclidean distance [1] was 1.07, the Euclidean distance [2] was 0.265 and the Euclidean distance [3] was 1.22. The Euclidean distance [4] was 0.972, the Euclidean distance [5] was 0.65 and the Euclidean distance [6] was 0.648.

For `O=C(O)Cc1cccc(OCCCN(Cc2cccc(C(F)(F)F)c2Cl)CC(c2ccccc2)c2ccccc2)c1`, the Euclidean distance [1] was 1.18, the Euclidean distance [2] was 0.78 and the Euclidean distance [3] was 0.825. It also gave an Euclidean distance [4] of 1.32, an Euclidean distance [5] of 0.721 and an Euclidean distance [6] of 0.79.

`FC(F)(c1ccc2ncccc2c1)c1nnc2ccc(-c3ccncc3)nn12` was tested, and the Euclidean distance [1] was 1.6, the Euclidean distance [2] was 0.84 and the Euclidean distance [3] was 2.54. For the same compound, the Euclidean distance [4] was 0.717, the Euclidean distance [5] was 1.24 and the Euclidean distance [6] was 1.2.

`OC[C@H]1O[C@@H](O[C@@H]2[C@@H](CO)OC(O)(CO)[C@H]2O)[C@H](O)[C@@H](O)[C@H]1O` (mixture of isomers) [Lactulose] was tested, and the Euclidean distance [1] was 1.29, the Euclidean distance [2] was 0.822 and the Euclidean distance [3] was 0.75. For the same compound, the Euclidean distance [4] was 0.999, the Euclidean distance [5] was 1.43 and the Euclidean distance [6] was 1.7.

`O=C(O)c1cn(C2CC2)c2cc(N3CCNCC3)c(F)cc2c1=O` [Ciprofloxacin hydrochloride hydrate] gave an Euclidean distance [1] of 1.39, an Euclidean distance [2] of 0.835 and an Euclidean distance [3] of 0.784. For the same compound, the Euclidean distance [4] was 1.29, the Euclidean distance [5] was 0.735 and the Euclidean distance [6] was 1.87.

`CC(=O)NS(=O)(=O)c1ccc(N)cc1` [Sulfacetamide] was tested, and the Euclidean distance [1] was 1.08, the Euclidean distance [2] was 0.619 and the Euclidean distance [3] was 1.45. The Euclidean distance [4] was 1.07, the Euclidean distance [5] was 0.298 and the Euclidean distance [6] was 1.01.

For `C[C@H]1c2cccc(O)c2C(=O)C2=C(O)[C@]3(O)C(=O)C(C(N)=O)=C(O)[C@@H](N(C)C)[C@@H]3[C@@H](O)[C@@H]21` [Doxycycline], the Euclidean distance [1] was 1.5, the Euclidean distance [2] was 1.3 and the Euclidean distance [3] was 0.845. The Euclidean distance [4] was 0.954, the Euclidean distance [5] was 0.564 and the Euclidean distance [6] was 1.67.

`Cc1oc(=O)oc1CN1CCN(c2cc3c(cc2F)c(=O)c(C(=O)O)c2n3C(C)S2)CC1` (configuration not stated) [Prulifloxacin (NM441. AF 3013)] was tested, and the Euclidean distance [1] was 1.38, the Euclidean distance [2] was 0.71 and the Euclidean distance [3] was 0.968. The Euclidean distance [4] was 0.785, the Euclidean distance [5] was 1.9 and the Euclidean distance [6] was 0.841.

`O=c1cc(-c2ccc(O)c(O)c2)oc2cc(O)cc(O)c12` [Luteolin] showed an Euclidean distance [1] of 1.39, an Euclidean distance [2] of 1.21 and an Euclidean distance [3] of 2.73. The Euclidean distance [4] was 1.9, the Euclidean distance [5] was 1.36 and the Euclidean distance [6] was 1.27.
